Compound activity deposited in PubChem by National Center for Advancing Translational Sciences (NCATS).
FUS suppressor – FUS proteinopathy suppression in yeast; S. cerevisiae FUS-expressing, growth rescue, OD600, 24 h; Potency, µM (series often up to 76.6 µM), hits mostly activators; 390,000 compounds, 0.24% hits; AID 1347120;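 also: plate controls were DMSO vehicle for no effect and reference control for full effect; nearly all actives have a fitted effect of over 55% in size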
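Compound concentration series was pinned onto galactose-induced FUS-expressing yeast seeded at OD 0.005. Plates sat 24hr at 30C; absorbance at 600 nm gave growth. DMSO served as background control.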
AT treatment – potential ataxia-telangiectasia treatments restoring KAP-1 phosphorylation; F2112 A-T fibroblasts, KAP-1 phosphorylation AlphaLISA; neocarzinostatin DNA damage 30 min before lysis; Potency, µM (highest dose often 57.5 µM), inactives show top-dose activation, hits mostly activators; 320,000 compounds, 0.19% hits; AID 485349; also: % of control where 0% means no effect; nearly all actives have a fitted effect of over 45% in size
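hTERT-immortalized A-T patient fibroblasts (F2112), 500 cells/well in OPTI-MEM, 1% FBS, got compounds for 60 min, then NCS for 30 min at 37C. Lysates were then assayed for phospho-KAP-1 by AlphaLISA (anti-pKAP1 donor, anti-KAP1 acceptor beads), 6 hr at 25C.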
Abeta rescue – compounds reversing amyloid beta toxicity in yeast. yeast expressing A-beta42, growth rescue, OD600, 48 h; response scale: 0% DMSO, 100% iron-clioquinol control. Potency, µM (series often up to 46.1 µM), usual class: activators. 410,000 compounds, 0.063% hits; also: nearly all actives have a fitted effect of over 55% in size
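Yeast growth medium received pinned compounds, then yeast cells expressing toxic A-beta were added; plates incubated at 30 C for 48 hr. Growth read as absorbance at 600 nm, normalized to DMSO and equimolar FeCl3 plus clioquinol controls.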
TDP-43 yeast inh – rescues yeast growth from TDP-43 toxicity | TDP-43 expressing yeast growth rescue, BacTiter-Glo, 24 h | Potency, µM (titrated, usually from 46.1 µM), inactives show at the highest dose growth rescue (activation), hits mostly activators | 410,000 compounds, 1.8% hits | AID 652104; also: % of control where 0% means no effect; nearly all actives have a fitted effect of over 50% in size
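In this qHTS, compounds that restore growth of yeast expressing TDP-43 appear as activators. Cells (OD600=0.02, galactose medium, raffinose-pregrown) are incubated with compound 24 hr at 30 deg C and growth is quantified by BacTiter-Glo.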
Mito fusion yeast – mitochondrial division inhibition or fusion activation; 320,000 compounds, 0.23% hits; S. cerevisiae fusion-defective mutant growth rescue, CellTiterGlo 48 h; Potency, µM (doses to about 46.1 µM), for the others: at the top dose growth rescue (activation), hits mostly activators; also: % of control where 0% means no effect; nearly all actives have a fitted effect of over 45% in size
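Compounds are tested for their ability to restore growth of mitochondrial fusion-defective yeast strains at non-permissive 37C in YPEG medium over 48 hours. Viability is quantified by luciferase luminescence.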
aSyn yeast inh – rescues yeast growth from alpha-synuclein toxicity; Potency, µM (titrated, usually from 46.1 µM), inactives show at the top dose growth rescue (activation), most hits filed as activators; Yeast expressing alpha-synuclein, growth rescue, BacTiter-Glo, 24 h; 370,000 compounds, 0.14% hits; also: % of control where 0% means no effect; nearly all actives have a fitted effect of over 65% in size
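Galactose-induced alpha-syn yeast (OD600=0.02, raffinose-pregrown) + pinned cpd, 24 hr, 30 deg C; growth by BacTiter-Glo luminescence. Growth restoration scores as activation.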
* = called active by the depositor; i = inactive; ? = inconclusive; / = not tested or not shown; ! = not confirmed by another sample; [ ] = remark or other dose. Rows were chosen to be rich in hits. Some 2.4% of all compounds tested hit in one or more screens of this group. Calls follow the shape of the dose curve; as a rule, active = well fitted curve in the direction sought with a large enough effect; inconclusive = small, poorly fitted or top-dose-only effect, or another doubt; inactive = no such curve, though single readings can be large; an effect the other way counts as inactive or inconclusive. Potency is read from the fitted curve at half-maximal effect.

SMILES | FUS suppressor | AT treatment | Abeta rescue | TDP-43 yeast inh | Mito fusion yeast | aSyn yeast inh
c1ccc(-c2nnnc3ccccc23)cc1 | i | 11.6% | i | 18.0% | 0.5% | 2.3%
N/C(=N\OC(=O)CCC1CCCC1)c1cccc([N+](=O)[O-])c1 | i | 10.8% | i | 20µM* | 5.4% | -17.2%
COc1ccc(-c2nc3ccccc3c(=O)n2O)cc1 | i | 8.6% | i | -44.7% | -9.2% | 31.6µM*
O=c1cc(CSc2n[nH]c(-c3ccccc3)n2)[nH]c2ccccc12 | i | / | i | -7.1% | / | /
COc1ccccc1C(=O)Nc1cccc(NC(C)=O)c1 | i | -3.1% | i | 4.3% | 0.5% | 3.9%
Cc1ccccc1OCCCCc1c(C)n[nH]c1C | i | 3.0% | i | -0.3% | 7.7% | -1.9%
CC(=O)Nc1ccc(NC(=O)/C=C/c2ccc(Cl)cc2)cc1 | i | -1.4% | i | 3.9% | 2.4% | -3.6%
O=C1c2cccc3c(O)ccc(c23)C(=O)N1Cc1ccccc1 | i | 10.3% | i | -14.6% | 17.8µM* | 7.1%
Cc1ccc(Cn2c(CNC(=O)c3ccccc3Br)nc3cccnc32)cc1 | i | / | i | 11.2µM* | / | /
COc1ccc(Cc2nn3c(-c4cc(OC)c(OC)c(OC)c4)nnc3s2)cc1 | ? | -3.9% | i | 22.4µM* | 14.8% | -3.3%
O=C(CCC1N=C2c3ccccc3N=C(SCc3ccc(Cl)cc3)N2C1=O)NCCc1ccccc1 (stereo not drawn) | 31.6µM* | / | i | 15.1% | / | /
COc1ccc([N+](=O)[O-])cc1NC(=O)C(C)Sc1ccc(C)cc1 (stereo not drawn) | / | 11.1% | i | 12.6µM* | 22.7% | 9.1%
COc1cccc(-c2ncc3ccccc3c2COC(=O)c2cccs2)c1 | i | 3.9% | i | 35.5µM* | ? | 8.5%
Nc1ncnc2oc(-c3ccco3)c(-c3ccco3)c12 | i | -4.8% | i | -17.1% | 10.9% | 12.6µM*
COc1ccc(-c2cn[nH]c2-c2ccc(OC)cc2O)cc1 | i | -4.6% | ? | 25.1µM* | 12.9% | 22.4µM*
COC(=O)C1=C(C(=O)OC)C(c2cc(Cl)ccc2O)c2sc(=O)[nH]c2S1 (stereo not drawn) | i | -3.9% | i | -14.4% | 5.6% | 14.1µM*
COc1ccc(NC(=O)C(c2ccc(C)cc2)N(C)C(=O)Cc2cccs2)cc1 (stereo not drawn) | i | -2.1% | ? | 12.6µM* | -13.2% | 11.9%
Cc1ccc(C)c(OCCC(=O)Nc2ccc3c(c2)OCO3)c1 | / | 3.9% | i | 11.2µM* | -8.0% | -8.5%
CCCc1nnc(NC(=O)Cc2coc3c(C)c(C)ccc23)s1 | i | / | i | -12.9% | / | /
COc1ccc(/C=C2/C(=O)N(CC3CCCO3)C(=S)N2C)c(OC)c1 (stereo not drawn) | i | -5.2% | i | -17.6% | 8.4% | 0.6%
CCOc1ccc(S(=O)(=O)c2cn(Cc3ccc(C)cc3)c3ccc(OC)cc3c2=O)cc1 | 15.8µM* | / | i | 20.8% | / | /
O=c1c2c3c(sc2ncn1-n1cccc1)CCCCC3 | i | 9.4% | i | 12.6µM* | 23.3% | 6.6%
O=C(N/N=C/c1ccncc1)c1ccccc1 | i | -4.9% | i | -7.7% | 0.1% | -4.8%
CCN(CC)C(=O)OCc1c(-c2cccc(OC)c2)ncc2ccccc12 | i | 3.2% | i | 11.2µM* | ? | -13.7%
CCC(=O)C1=C(c2ccc(Cl)cc2)N(C(=O)CC)n2c(C)nnc2S1 | i | / | i | -4.9% | / | /
SMILES | FUS suppressor | AT treatment | Abeta rescue | TDP-43 yeast inh | Mito fusion yeast | aSyn yeast inh
OCCCNc1nc(-c2ccc(Br)cc2)nnc1-c1ccc(Cl)cc1 | / | 2.0% | i | ? | 22.4µM* | -7.5%
CC(C)CC1N=C2c3ccccc3N=C(SCC(=O)NCCc3ccc(Cl)cc3)N2C1=O (stereo not drawn) | i | / | i | 6.1% | / | /
CC(=O)c1cccc(Nc2nc(-c3cccc(C)c3)nc3ccccc23)c1 | ? | / | i | 15.8µM* | / | /
Cc1cc(C(=O)N2CCC(Cc3ccccc3)CC2)ccc1[N+](=O)[O-] | 11.2µM* | -0.5% | i | ? | 3.2% | -11.1%
Cc1oc(-c2ccc(Cl)cc2)nc1CS(=O)CC(=O)N1CCN(c2cccc(C(F)(F)F)c2)CC1 (stereo not drawn) | i | / | i | 6.7% | / | /
COc1cc(F)ccc1-c1csc(C(O)c2ccc(F)cc2)n1 (stereo not drawn) | i | / | ? | ? | / | 0.0%
COc1ccc2c(c1)CC(C(=O)NCc1ccc(F)cc1)CO2 (stereo not drawn) | i | / | i | 0.0%[9.22 µM] | / | /
COc1ccc(N2CCN(C(=O)CCn3c(=O)c4cccn4c4cccnc43)CC2)cc1 | i | / | i | -7.7% | / | /
CC(=O)c1c(C)[nH]c(C(=O)OCc2cccc(Cl)c2)c1C | i | 12.3% | i | 15.8µM* | ? | -8.8%
CCOc1ccc2cc(/C=C/C(=O)c3ccco3)c(Cl)nc2c1 | i | 2.6% | i | 7.94µM* | -1.9% | -1.0%
Clc1ccc(-c2nnc(C3CC3)o2)cc1 | i | -5.3% | i | 6.7% | 4.0% | 7.7%
COc1ccc(NC(=O)CN2C(=O)CSc3ccc(S(=O)(=O)N(C)C)cc32)cc1Cl | ? | / | i | -8.3% | / | /
CCN(CC)C(=O)CC[C@@H]1CC[C@]2(CCCN(Cc3nccs3)C2)O1 | i | / | / | / | / | /
COc1ccc(N(C(=O)c2snc(C(N)=O)c2N)C(C(=O)NC2CCCC2)c2ccc3ncccc3c2)cc1 (stereo not drawn) | 28.2µM* | -1.5% | i | -19.8% | 5.5% | -5.0%
CCOc1ccccc1NC(=O)Cn1c(=O)n(-c2ccc(C)c(C)c2)c(=O)c2c(C)c(C(=O)N(C)C)sc21 | i | / | i | 0.0% | / | /
CCc1ccc(N2C(=O)CC(c3cc(OC)ccc3OC)C3=C2COC3=O)cc1 (stereo not drawn) | i | / | i | ? | / | 4.0%
CCCCC(CC)CNC(=O)c1[nH]c(C)c(C(C)=O)c1C (stereo not drawn) | i | -2.8% | i | 12.6µM* | 24.3% | -1.2%
C=CCN(CC=C)C(=S)NC(=O)c1ccc(-c2ccccc2)cc1 | / | / | i | 12.6µM* | 7.5% | ?
Cc1cc(C)n(-c2nc(Nc3ccccc3C(F)(F)F)nc(-n3nc(C)cc3C)n2)n1 | ? | / | i | 20µM* | ? | ?
COc1ccc(NC(=O)/C=C/c2ccc(Cl)cc2)cc1 | / | / | / | / | 5.17µM* | -20.1%
